Assay results published in PubChem BioAssay.
Values without a mark were called inactive. For some assays here: Measured potencies and affinities stand elsewhere. Calls of active or inactive are those of the source. Unless noted, how the calls were made is not given here.

Tests used:
[1] = antimalarial activity against Dd2 strain (AID 2302;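 active means growth inhibition above 50% at the single 2 µM test dose, taken to imply half-maximal potency below 2 µM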;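 further: 0% = DMSO untreated growth and 100% = chloroquine plus artemisinin killed control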); settings: P. falciparum Dd2 in RBCs, LDH growth readout, 72 h; at 2 µM; hits give high values
[2] = human hepatoma cell viability loss – ATP luminescence, cytotoxicity control for P. falciparum antimalarial project, primary screen (AID 2303;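 active means inhibition above 50%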;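 further: 0% = DMSO wells and 100% = digitonin-killed cells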); settings: HepG2 viability, 24-48 h, at 10 µM, hits give high values
[3] = target: L-lactate dehydrogenase (Plasmodium falciparum (isolate CDC / Honduras)) (UniProt Q27743); assay: PfLDH activity inhibition – cell lysate, 3D7 strain, counter-screen for P. falciparum growth inhibition project (AID 2304);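 further: 0% = vehicle and 100% = reference inhibitor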; settings: P. falciparum 3D7 crude extract, LDH APAD/NBT absorbance; at 2 µM; hits give high values
[4] = inhibition of 3D7 malaria parasite growth – strain 3D7 (AID 2306);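 further: 0% = DMSO wells and 100% = chloroquine plus artemisinin control wells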; settings: P. falciparum 3D7 erythrocytic growth, LDH absorbance, 72 h; at 2 µM; hits give high values
[5] = target: Calcium-dependent protein kinase 1 (Plasmodium falciparum (isolate 3D7)) (UniProt P62344); assay: PfCDPK1 kinase inhibitors, biochemical, TCAMS library (AID 1159585; cut-off not given, nearly all actives have IC50 up to about 0.98 µM;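 further: inhibitors leave more ATP so luminescence rises with inhibition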); settings: recombinant PfCDPK1, Kinase-Glo ATP depletion luminescence
[6] = target: Plasmodium falciparum protein kinase 6 (PK6, PF3D7_1337100) (UniProt Q8IDW1); assay: PfPK6 kinase inhibitors, biochemical, TCAMS library (AID 1159586); settings: recombinant PfPK6, Kinase-Glo ATP depletion luminescence
[7] = target: Protein kinase 7 (PK7), Plasmodium falciparum 3D7 (PF3D7_0213400) (UniProt Q7YTF7); assay: inhibition of Plasmodium PK7 catalytic activity – biochemical, TCAMS antimalarial set, Kinase-Glo luminescence (AID 1159587); settings: recombinant PfPK7, Kinase-Glo ATP depletion luminescence
[8] = target: Calcium-dependent protein kinase 4 (Plasmodium falciparum (isolate 3D7)) (UniProt Q8IBS5); assay: PfCDPK4 kinase inhibitors, biochemical, TCAMS library (AID 1159588; cut-off not given, nearly all actives have IC50 up to about 0.91 µM); settings: recombinant PfCDPK4, Kinase-Glo ATP depletion luminescence
Calcium-dependent protein kinase 4 (Plasmodium falciparum (isolate 3D7)), sequence (Q8IBS5 whole entry, looked up): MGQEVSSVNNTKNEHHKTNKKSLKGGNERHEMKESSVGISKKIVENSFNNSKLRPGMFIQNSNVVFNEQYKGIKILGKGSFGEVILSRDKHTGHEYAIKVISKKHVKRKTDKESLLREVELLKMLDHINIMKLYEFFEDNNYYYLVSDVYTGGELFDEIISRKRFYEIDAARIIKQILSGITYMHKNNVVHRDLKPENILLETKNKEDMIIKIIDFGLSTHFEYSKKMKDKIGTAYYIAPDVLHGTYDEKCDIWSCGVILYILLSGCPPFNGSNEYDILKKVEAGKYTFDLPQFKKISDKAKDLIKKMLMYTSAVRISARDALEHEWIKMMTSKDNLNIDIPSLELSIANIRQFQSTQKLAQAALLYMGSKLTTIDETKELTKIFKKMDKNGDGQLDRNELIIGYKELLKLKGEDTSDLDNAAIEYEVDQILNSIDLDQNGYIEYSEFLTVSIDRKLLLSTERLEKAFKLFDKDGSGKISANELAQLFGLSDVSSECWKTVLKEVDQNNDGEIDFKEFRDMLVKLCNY

Protein kinase 7 (PK7), Plasmodium falciparum 3D7 (PF3D7_0213400), sequence (Q7YTF7 1-343): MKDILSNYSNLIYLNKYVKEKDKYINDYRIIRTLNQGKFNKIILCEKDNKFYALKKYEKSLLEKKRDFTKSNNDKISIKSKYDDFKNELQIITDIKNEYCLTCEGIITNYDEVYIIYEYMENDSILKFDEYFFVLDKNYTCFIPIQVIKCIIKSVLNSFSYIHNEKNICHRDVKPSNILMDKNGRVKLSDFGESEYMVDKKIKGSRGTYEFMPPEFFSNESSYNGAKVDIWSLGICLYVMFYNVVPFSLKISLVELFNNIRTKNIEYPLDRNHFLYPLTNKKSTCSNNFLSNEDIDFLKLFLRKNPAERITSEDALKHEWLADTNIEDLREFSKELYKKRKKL
Plasmodium falciparum protein kinase 6 (PK6, PF3D7_1337100), sequence (Q8IDW1 1-305): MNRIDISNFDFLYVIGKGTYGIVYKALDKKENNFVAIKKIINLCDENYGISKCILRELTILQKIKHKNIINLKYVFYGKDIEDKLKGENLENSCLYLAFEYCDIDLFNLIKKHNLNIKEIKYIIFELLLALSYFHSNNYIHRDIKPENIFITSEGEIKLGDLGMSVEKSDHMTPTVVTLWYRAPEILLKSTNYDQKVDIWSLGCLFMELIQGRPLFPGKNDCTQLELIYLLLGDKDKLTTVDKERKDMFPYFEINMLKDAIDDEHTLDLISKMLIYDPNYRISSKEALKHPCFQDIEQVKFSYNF
L-lactate dehydrogenase (Plasmodium falciparum (isolate CDC / Honduras)), sequence (Q27743 whole entry, looked up): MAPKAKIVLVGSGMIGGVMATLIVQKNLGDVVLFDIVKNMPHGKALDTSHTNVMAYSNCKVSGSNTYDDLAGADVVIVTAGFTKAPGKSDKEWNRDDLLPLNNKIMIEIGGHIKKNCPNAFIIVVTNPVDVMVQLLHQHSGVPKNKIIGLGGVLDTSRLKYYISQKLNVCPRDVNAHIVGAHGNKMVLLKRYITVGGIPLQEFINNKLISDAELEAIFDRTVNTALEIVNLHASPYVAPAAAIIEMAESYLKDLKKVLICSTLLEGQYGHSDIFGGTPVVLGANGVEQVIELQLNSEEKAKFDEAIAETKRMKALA
Calcium-dependent protein kinase 1 (Plasmodium falciparum (isolate 3D7)), sequence (P62344 whole entry, looked up): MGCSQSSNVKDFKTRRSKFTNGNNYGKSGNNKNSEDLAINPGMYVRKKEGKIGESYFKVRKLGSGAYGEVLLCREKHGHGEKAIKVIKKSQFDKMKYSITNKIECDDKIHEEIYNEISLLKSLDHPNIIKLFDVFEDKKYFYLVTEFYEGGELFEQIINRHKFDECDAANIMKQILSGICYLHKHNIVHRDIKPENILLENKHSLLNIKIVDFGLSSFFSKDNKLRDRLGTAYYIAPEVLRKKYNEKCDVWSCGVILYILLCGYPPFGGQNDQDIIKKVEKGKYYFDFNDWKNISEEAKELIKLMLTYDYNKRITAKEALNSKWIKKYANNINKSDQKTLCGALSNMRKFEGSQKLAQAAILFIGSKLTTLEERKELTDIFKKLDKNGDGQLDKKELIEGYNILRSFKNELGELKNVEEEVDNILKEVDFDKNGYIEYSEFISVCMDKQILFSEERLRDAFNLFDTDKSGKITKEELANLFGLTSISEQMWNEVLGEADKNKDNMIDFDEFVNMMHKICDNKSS

SMILES | growth inhibition [1] | inhibition [2] | inhibition [3] | growth inhibition [4] | outcome [5] | outcome [6] | outcome [7] | outcome [8]
COc1cccc2sc(N3CCN(C(=O)c4ccc([N+](=O)[O-])o4)CC3)nc12 | 67% (active) | -17% | 1% | 95% (active) | inactive | inactive | inactive | inactive
Cc1c(-c2cccc(CNCCc3ccc(Cl)cc3)c2)cnc(N)c1C | 30% | 9% | -5% | 87% (active) | inactive | inactive | inactive | inactive
COc1ccc2ncc(F)c(CCN3[C@@H]4CC[C@H]3CC(NCc3cc5c(cn3)OCS5)C4)c2n1 (stereo not given in full) | 48% | 15% | -2% | 95% (active) | inactive | inactive | inactive | inactive
Cc1c(CNCCCNc2cc(=O)c3ccccc3[nH]2)sc(-c2ccco2)c1Br | 39% | -4% | -1% | 93% (active) | inactive | inactive | inactive | inactive
CC1(C)N=C(N)N=C(N)N1OCCNCc1ccc(Cl)cc1 | -2% | 5% | -5% | 95% (active) | inactive | inactive | inactive | inactive
CCCCNC(=O)c1cc(CNC2CCCCC2)ccc1-c1cccc(CNCc2ccc(-c3ccccc3)cc2)c1 | 85% (active) | 100% (active) | 0% | 100% (active) | inactive | inactive | inactive | inactive
Cc1cc(NN=Cc2cccc(Cl)c2)c2ccc(F)cc2n1 | 98% (active) | -2% | -4% | 101% (active) | inactive | inactive | inactive | inactive
CCNc1cc(C(=O)N[C@@H](Cc2ccccc2)[C@H](O)CNC(C)(C)Cc2ccccc2)cc(N2CCCC2=O)c1 | 78% (active) | 1% | 3% | 99% (active) | inactive | inactive | inactive | inactive
O=S(=O)(c1c(Cl)cccc1Cl)N1CCCCC(c2ccc(C(F)(F)F)cc2)=N1 | 98% (active) | 11% | -2% | 99% (active) | inactive | inactive | inactive | inactive
COc1cccc(C(=O)Nc2ccc(Nc3nc(C)cc(N4CCCCC4)n3)cc2)c1OC | 27% | 47% | 1% | 92% (active) | inactive | inactive | inactive | inactive
COc1cccc2cc(C(=O)N[C@@H](CC(C)C)C(=O)N[C@H](/C=N/N3CC(=O)NC3=O)CC(C)C)oc12 | 64% (active) | 3% | 2% | 86% (active) | inactive | inactive | inactive | inactive
COc1ccc(CCN(C)CCCN2CCC(NC(=O)c3cccc4c(=O)c5ccccc5sc34)CC2)cc1OC | 79% (active) | 67% (active) | 4% | 97% (active) | inactive | inactive | inactive | inactive
COc1ccccc1NC(=O)Nc1ccc(-c2cccc(-c3nc4ccccc4[nH]3)c2)cc1 | 25% | 42% | 0% | 101% (active) | inactive | inactive | inactive | inactive
Cc1cc(N)ncc1-c1ccc(NC(=O)Nc2cc(C(F)(F)F)ccc2F)cc1 | 23% | 15% | 3% | 100% (active) | inactive | inactive | inactive | inactive
Cc1onc(-c2ccccc2)c1C(=O)Nc1nc(-c2ccccn2)nc2ccsc12 | 78% (active) | 23% | -4% | 97% (active) | inactive | inactive | inactive | inactive
O=S(=O)(c1cc(Cl)c(Cl)cc1Cl)N1CCCCC(c2ccc(C(F)(F)F)cc2)=N1 | 99% (active) | 9% | -1% | 98% (active) | inactive | inactive | inactive | inactive
Cc1ccc2nc(-c3ccc(C=CC(=O)NC4CCN(Cc5ccccc5)CC4)cc3)[nH]c2c1 | 92% (active) | 9% | -1% | 101% (active) | inactive | inactive | inactive | inactive
CCNc1cc(C(=O)N[C@@H](Cc2ccccc2)[C@H](O)CNC2(Cc3cccc(Cl)c3)CCC2)cc(N2CCCCS2(=O)=O)c1 | 83% (active) | 22% | 1% | 95% (active) | inactive | inactive | inactive | inactive
Cc1nn(CC(C)C)c2sc(C(=O)Nc3nc(-c4ccccn4)cs3)cc12 | 67% (active) | 29% | 1% | 96% (active) | inactive | inactive | inactive | inactive
N#Cc1ccc(N2CCN(Cc3ccc(-c4cccc(-c5nc6ccccc6[nH]5)c4)cc3)CC2)nc1 | 29% | 33% | -1% | 95% (active) | inactive | inactive | inactive | inactive

SMILES | growth inhibition [1] | inhibition [2] | inhibition [3] | growth inhibition [4] | outcome [5] | outcome [6] | outcome [7] | outcome [8]
Oc1c(CN2CCCC(C(F)(F)F)C2)cc(Cl)c2ccccc12 (stereo not given) | 53% (active) | 23% | 4% | 94% (active) | inactive | inactive | inactive | inactive
Fc1cc(Cl)ccc1Nc1ccnc(Nc2ccc3cn[nH]c3c2)n1 | 56% (active) | 8% | -3% | 97% (active) | inactive | inactive | inactive | inactive
CS(=O)(=O)c1ccc(-c2cncc(Nc3cccc([N+](=O)[O-])c3)c2)cc1 | 70% (active) | 6% | -1% | 97% (active) | inactive | inactive | inactive | inactive
OCC1CCN(Cc2cccc(-c3ccc(-c4nc5ccc(C(F)(F)F)cc5[nH]4)s3)c2)CC1 | 90% (active) | -6% | -9% | 99% (active) | inactive | inactive | inactive | inactive
O=c1c2sc(-c3ccc(Cl)cc3)cc2ncn1Cc1ccc(OCCN2CCCC2)c2ccccc12 | 81% (active) | 38% | 1% | 100% (active) | inactive | inactive | inactive | inactive
Cc1cc(C(=O)CN2C(=O)NC(C)(c3ccc4ccccc4c3)C2=O)c(C)n1Cc1ccco1 (stereo not given) | 71% (active) | 12% | 1% | 97% (active) | inactive | inactive | inactive | inactive
CN(C)CCOc1cc(NC(=O)Nc2ccc(-c3ccncc3)c(Cl)c2)ccc1I | 100% (active) | 43% | 4% | 101% (active) | inactive | inactive | inactive | inactive
CC1CN(Cc2ccccc2)CCN1c1ccc(NC(=O)c2cccs2)cc1 (stereo not given) | 96% (active) | 0% | -2% | 96% (active) | inactive | inactive | inactive | inactive
CCCC(C)NC[C@@H](O)[C@H](Cc1ccccc1)NC(=O)c1cc(C2CCCC2)cc(N2CCCCS2(=O)=O)c1 (stereo not given in full) | 99% (active) | 8% | 3% | 98% (active) | inactive | inactive | inactive | inactive
COc1ccc(CNC2CCN(C)CC2)cc1-c1ccc(S(=O)(=O)NC2CCC2)c(F)c1 | 97% (active) | 96% (active) | 7% | 101% (active) | inactive | inactive | inactive | inactive
O=C(NC1CC1)c1cnc(N2CCN(Cc3ccc(Cl)cc3)CC2)c(Cl)c1 | 91% (active) | 39% | 0% | 93% (active) | inactive | inactive | inactive | inactive
COc1cccc2c(NN=Cc3cccc(Cl)c3)cc(C)nc12 | 75% (active) | 3% | 2% | 101% (active) | inactive | inactive | inactive | inactive
O=C(Nc1cccc(-c2cc(-c3c(Cl)cccc3Cl)no2)c1)c1cncc(-c2cccs2)c1 | 39% | -1% | -2% | 91% (active) | inactive | inactive | inactive | inactive
N#Cc1ccc2c(c1)CCN(CCC1CCC(Nc3ncnc4ccccc34)CC1)C2 (stereo not given) | 96% (active) | 65% (active) | -4% | 101% (active) | inactive | inactive | inactive | inactive
CCN(CC)CCCC(C)Nc1cc(C=Cc2ccc([N+](=O)[O-])cc2)nc2ccc(OC)cc12 (stereo not given) | 100% (active) | 37% | 4% | 100% (active) | inactive | inactive | inactive | inactive
CN1c2ccccc2Sc2cc(CNCCSCCNCc3ccc4c(c3)Sc3ccccc3N4C)ccc21 | 44% | 58% (active) | 0% | 84% (active) | inactive | inactive | inactive | inactive
Fc1cc(CN2CCCC2)ccc1OCCCN1CCN(c2cccc(Cl)c2Cl)CC1 | 15% | 67% (active) | -1% | 82% (active) | inactive | inactive | inactive | inactive
FC(F)(F)COc1ccc2ccccc2c1CCNCCCCNCCc1c(OCC(F)(F)F)ccc2ccccc12 | 53% (active) | 99% (active) | 0% | 100% (active) | inactive | inactive | inactive | inactive
Fc1ccc2nc(-c3ccc(-c4ccc(CNCCc5cccnc5)cc4)s3)[nH]c2c1 | 99% (active) | 40% | -7% | 100% (active) | inactive | inactive | inactive | inactive
Cc1cc(O)c(CN(C)Cc2ccc(N(C)C)cc2)cc1C(C)C | 98% (active) | 3% | -1% | 100% (active) | inactive | inactive | inactive | inactive
